Tests used:
Test in all cases: PBM binding z-score (relative to random genomic background probes); higher = stronger binding; sequences stand for … in GC…GCGATTGACAGCGTAGAATGAAGG
[1] = system: FXR:RXRa (NR concentration 270 nM, RXRa partner concentration 90 nM)
Method in brief: (§1)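 Probes were double-stranded and carried 34-nt variable regions with direct-repeat seeds, single-nucleotide variants, half-site ablations and random human genomic background sequences, printed on custom Agilent 4×180K protein-binding microarrays. Arrays were incubated 1 h with ligand-free nuclear receptor dimers in PBS pH 7.4, 2% milk, 0.02% Triton X-100, 1 mM DTT, 0.2 mg/mL BSA and 0.4 mg/ml salmon testes DNA. Antibodies against each partner (one per run) detected binding, and scanned fluorescence was regression-normalized. Binding z-scores use the random background probes as reference.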

[2] = system: LXRa:RXRa (NR concentration 270 nM, RXRa partner concentration 90 nM)
Method in brief: as §1

[3] = system: LXRa homodimer (NR concentration 270 nM)
Method in brief: as §1

[4] = system: LXRb:RXRa (NR concentration 270 nM, RXRa partner concentration 90 nM)
Method in brief: as §1

[5] = system: LXRb homodimer (NR concentration 270 nM)
Method in brief: as §1

[6] = system: PPARa:RXRa (NR concentration 270 nM, RXRa partner concentration 90 nM)
Method in brief: as §1

[7] = system: PPARg:RXRa (NR concentration 180 nM, RXRa partner concentration 90 nM)
Method in brief: as §1

[8] = system: PPARg:RXRa 270nM:90nM, anti-RXR (NR concentration 270 nM, RXRa partner concentration 90 nM)
Method in brief: as §1

[9] = system: PPARg:RXRa 30nM:10nM, anti-RXR (NR concentration 30 nM, RXRa partner concentration 10 nM)
Method in brief: as §1

[10] = system: PPARg:RXRa 90nM:30nM, anti-RXR (NR concentration 90 nM, RXRa partner concentration 30 nM)
Method in brief: as §1

[11] = system: PPARg:RXRa DBDmut IVT, anti-RXR (DBD mutation: RXRa K156A/R161A, NR concentration 270 nM, RXRa partner concentration 90 nM)
Method in brief: as §1

[12] = system: PPARg:RXRa IVT, anti-PPARg (NR concentration 270 nM, RXRa partner concentration 90 nM)
Method in brief: as §1

[13] = system: PPARg DBDmut:RXRa IVT, anti-PPARg (DBD mutation: PPARg1 K132A/R137A, NR concentration 270 nM, RXRa partner concentration 90 nM)
Method in brief: as §1

[14] = system: PPARg DBDmut IVT, anti-PPARg (DBD mutation: PPARg1 K132A/R137A, NR concentration 270 nM)
Method in brief: as §1

[15] = system: PPARg homodimer (NR concentration 180 nM)
Method in brief: as §1

[16] = system: PXR:RXRa (NR concentration 270 nM, RXRa partner concentration 90 nM)
Method in brief: as §1

[17] = system: PXR homodimer (NR concentration 270 nM)
Method in brief: as §1

[18] = system: RARa:RXR (NR concentration 270 nM, RXRa partner concentration 90 nM)
Method in brief: as §1

[19] = system: RARa homodimer (NR concentration 270 nM)
Method in brief: as §1

[20] = system: RARb:RXRa (NR concentration 270 nM, RXRa partner concentration 90 nM)
Method in brief: as §1

| Sequence | PBM binding z-score [1] | PBM binding z-score [2] | PBM binding z-score [3] | PBM binding z-score [4] | PBM binding z-score [5] | PBM binding z-score [6] | PBM binding z-score [7] | PBM binding z-score [8] | PBM binding z-score [9] | PBM binding z-score [10] | PBM binding z-score [11] | PBM binding z-score [12] | PBM binding z-score [13] | PBM binding z-score [14] | PBM binding z-score [15] | PBM binding z-score [16] | PBM binding z-score [17] | PBM binding z-score [18] | PBM binding z-score [19] | PBM binding z-score [20] |
| --- | --- | --- | --- | --- | --- | --- | --- | --- | --- | --- | --- | --- | --- | --- | --- | --- | --- | --- | --- | --- |
| ATCTCTAGGTAAAAGTACAGTGAATCCCGAGGAT | 0.212 | 0.0141 | 0.0637 | -0.267 | 0.728 | 0.877 | 1.98 | 3.02 | 1.49 | 3.07 | 1.64 | 1.67 | 1.14 | 1.43 | 0.118 | -0.149 | 0.313 | -0.057 | 1.08 | 0.298 |
| GCTTGTAGATCAAGGATAAGAAAGACTAAGCTAA | -0.495 | -1.03 | -0.557 | -0.935 | -0.998 | -0.619 | 0.375 | 0.179 | -0.00993 | -0.0632 | 0.345 | -0.0525 | -0.469 | -0.526 | -0.571 | -0.567 | -0.33 | -0.653 | -1.12 | -1.81 |
| ATCTCTAGGTAACAAGCTCAGTGAAAGAGAGGAC | 0.331 | 0.45 | -0.0616 | -0.105 | 0.556 | 0.394 | 0.682 | 0.77 | 0.327 | 0.644 | 2.93 | 2.48 | 0.643 | 1.26 | 0.56 | -0.0529 | 0.34 | 0.0879 | 0.837 | 0.417 |
| ATCTCTAAGTAAAGATAGTTCAGTGAATGCAAAT | 0.825 | 1.03 | 0.571 | 0.658 | 0.588 | 0.429 | 0.449 | 0.18 | 0.359 | 0.14 | 0.013 | -0.072 | 0.975 | 1.08 | 1.3 | 0.808 | 0.715 | 1.08 | 1.41 | 0.426 |
| CCCACTGGGCCACGAAAGGTCATTGATTCAGTGA | 3.78 | 5.11 | 5.17 | 4.22 | 0.369 | 4.8 | 4.92 | 4.99 | 1.85 | 3.53 | 4.55 | 6.02 | 1.73 | 0.623 | 3 | 5.57 | 1.48 | 5.51 | 1.31 | 4.1 |
| CGAACAAGGTCAGAACAGGACAGTGAAGGATGAT | 4.33 | 3.42 | 0.289 | 2.42 | 0.289 | 3.91 | 3.09 | 3.2 | 1.12 | 1.95 | 2.79 | 3.05 | 0.722 | 0.826 | 1.5 | 3.22 | 0.399 | 2.47 | 0.0836 | 4.31 |
| CCTTACGGGACACTGACAGGTTATAGCATTTGGA | -0.0808 | -0.0885 | 0.186 | 0.0675 | -0.248 | -0.0851 | 0.499 | -0.397 | 0.123 | -0.284 | 0.975 | 0.149 | 0.162 | -0.682 | -0.0979 | -0.2 | 0.162 | -0.0303 | 0.647 | 0.42 |

From the supplement of paper PMC6555819
